FBPA Giardia inh: inhibitors of Giardia lamblia fructose-1,6-bisphosphate aldolase; A8B2U2; AID 2451; purified Giardia FBPA; Potency, µM (doses to about 59.6 µM), for inactives: at the top dose activity, negative = inhibition, hits mostly inhibitors; hit rate 0.71% among 290,000; further: on the % scale 0 is the no-effect control and ±100 the full control effect; nearly all actives have a fitted effect of over 55% in size
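Giardia FBPA (40 nM reagent) was preincubated 10 min at RT with compound (up to 57.5 uM final), then substrate plus GAPDH/TPI/NAD/arsenate coupling system with diaphorase/resazurin was added; resorufin fluorescence (525/598 nm) was read after 20 min.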
LmPK inhibitor: inhibitors of Leishmania mexicana pyruvate kinase; AID 1721; purified LmPK, Kinase-Glo ATP luminescence, 1 h; Potency, µM (highest dose often 57.5 µM), inactives show at the highest dose activity change, negative = inhibition, hits mostly inhibitors; hit rate 0.37% among 290,000; Q27686; further: on the % scale 0 is the no-effect control and ±100 the full control effect
Target sequence (Q27686 whole entry, looked up): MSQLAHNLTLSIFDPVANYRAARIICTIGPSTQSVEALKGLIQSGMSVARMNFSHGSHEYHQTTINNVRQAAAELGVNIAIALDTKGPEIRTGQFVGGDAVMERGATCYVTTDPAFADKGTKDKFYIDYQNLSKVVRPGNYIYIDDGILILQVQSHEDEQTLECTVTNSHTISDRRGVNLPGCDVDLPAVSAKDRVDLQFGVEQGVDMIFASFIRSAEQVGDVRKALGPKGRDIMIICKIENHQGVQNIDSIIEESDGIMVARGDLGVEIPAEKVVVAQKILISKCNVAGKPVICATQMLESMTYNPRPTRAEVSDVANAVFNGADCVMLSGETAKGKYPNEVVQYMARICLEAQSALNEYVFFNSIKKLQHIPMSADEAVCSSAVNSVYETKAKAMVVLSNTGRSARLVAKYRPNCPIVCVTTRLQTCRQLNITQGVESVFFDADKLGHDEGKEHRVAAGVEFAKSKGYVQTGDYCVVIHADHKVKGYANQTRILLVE
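Pyruvate kinase activity monitored as ATP production (luciferase luminescence). Conditions: 0.1 nM enzyme, 0.5 mM PEP, 0.1 mM ADP, 1 h, RT; normalized against uninhibited and no-enzyme wells.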
AMA1-RON2 inh: inhibitors of Plasmodium falciparum AMA1-RON2 interaction; hit rate 0.2% among 360,000; AlphaScreen AMA1-biotinylated RON2 peptide binding; Potency, µM (titrated, usually from 58.2 µM), without a hit: top-dose activity change, negative = inhibition, hits mostly inhibitors; AID 720542;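 further: 0% = vehicle wells and -100% = peptide control; nearly all actives have a fitted effect of over 45% in size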
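AMA1 (3D7) with his tag at 25 nM final met compounds first, then biotinylated RON2 peptide at 25 nM; detection used donor plus acceptor beads, 10 µg/mL apiece, read by AlphaScreen after 30 min at room temperature.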
NS1 inh: influenza NS1 inhibition. hit rate 0.4% among 270,000. Potency, µM (series often up to 46.1 µM), inactives show at the top dose activity, positive = more growth. AID 2326; calls by dose curve; further: actives are rising curves; nearly all actives have a fitted effect of over 50% in size
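OD600 was taken as the measure of yeast growth restored by compound in an NS1-expressing S. cerevisiae strain. Cells had been washed out of glucose medium and diluted 1:100 into galactose -URA medium, pH 6.0.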
Tb PYK inh: T. brucei pyruvate kinase inhibition; Q57TT1; TbPYK enzyme, Kinase-Glo Plus ATP luminescence, 45 min; Potency, µM (titrated, usually from 76.8 µM), inactives show at the top dose activity, negative = inhibition, hits mostly inhibitors; hit rate 0.12% among 410,000; AID 624173; further: on the % scale 0 is the no-effect control and ±100 the full control effect; nearly all actives have a fitted effect of over 50% in size
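Glycolytic pyruvate kinase of T. brucei was incubated with substrate, test compound and 130 uM ADP for 45 minutes at room temperature. Luminescent Kinase-Glo Plus signal was measured after 10 minutes.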
An asterisk follows results filed as active; u = inconclusive; x = not tested or not shown; ! = not confirmed by another sample; [ ] = dose if it differs, or a comment. Only some compounds are listed: those with a hit (about 1.2% of all), similar ones and a draw of the others. Unless noted, the call rests on the fitted dose curve; in most records, active means well fitted curve in the direction sought with a large enough effect; inconclusive means small, poorly fitted or top-dose-only effect, or another doubt; inactive means no such curve, though single readings can be large; an effect the other way counts as inactive or inconclusive. Potency means the concentration at half of the fitted maximal effect.

SMILES | FBPA Giardia inh | LmPK inhibitor | AMA1-RON2 inh | NS1 inh | Tb PYK inh
Cc1cc2c(C(C)C)c(O)c(O)c(C=O)c2c(O)c1-c1c(C)cc2c(C(C)C)c(O)c(O)c(C=O)c2c1O | u | 7% | x | 0.35µM*! | -12%
Cc1ccc(OCCN2CCN(C)CC2)c([N+](=O)[O-])c1 | -20% | -2% | 25µM* | 1% | 39%
COc1ccc2[nH]c3c(=O)n(CCCCC(=O)N4CCC(C(N)=O)CC4)c(=S)[nH]c3c2c1 | -5% | 4µM* | 49% | 0% | 6.3µM*
O=C(NCc1cccc2ccccc12)[C@H]1C[C@@H]1[C@H](NP(=O)(c1ccccc1)c1ccccc1)c1ccccc1 | -6% | x | x | x | x
Cn1sc2ccccc2c1=O | x | x | 0% | x | u
C=CCN1c2ccccc2[C@]23C[C@@H](C(=O)OC)N(S(=O)(=O)c4ccc(C(F)(F)F)cc4)C2=NC(C(=O)OC)=C(C(=O)OC)[C@H]13 | 4%[12.9 µM] | 4%[11.5 µM] | x | x | x
CCN1C(=O)/C(=C\C=C2/C=CC=CN2CC)SC1=S | u | u | 1% | -36% | u
CCOc1ccc(S(=O)(=O)N(C)c2ccc(OCC(=O)Nc3nccs3)cc2)cc1 | -1% | 3% | 60% | x | 1%
COc1cccc([C@@H]2Oc3ccc(Br)cc3C(=O)[C@H]2OC(=O)N[C@H](C)C2CCCCC2)c1 | 1% | x | x | x | x
S=c1[nH]nc(COc2ccccc2)n1C1CCCCC1 | 17% | 13µM* | 4% | 8% | u
O=C(O)C[C@@H]1C(=O)O[C@@H]2C(COC(=O)c3cc(O)c(O)c(O)c3)O[C@@H](OC(=O)c3cc(O)c(O)c(O)c3)[C@@H](OC(=O)c3cc(O)c(O)c4c3[C@H]1[C@H](O)C(=O)O4)[C@H]2OC(=O)c1cc(O)c(O)c(O)c1 (stereo partly specified) | 4µM* | 7% | x | -6% | x
Nc1ncc(Br)cc1N=Cc1ccccc1 | 1.1µM* | -3% | -20% | -19% | -5%
COc1ccc(NC(=O)C(NC(=O)/C=C\c2ccc3c(c2)OCO3)c2ccccc2)cc1 (stereo unspecified) | x | x | x | x | 9%
COc1ccccc1N1CCN(Cc2ccc(F)cc2)CC1 | 8% | 0% | -8% | x | -7%
CC(=O)Nc1ccc(C23CC4CC(CC(C4)C2)C3)cc1 | -2% | 3% | -7% | -12% | 1%
O=C(c1ccc(Br)cc1)c1cc2ccc(O)cc2oc1=O | 1% | -1% | -5% | -83% | -11%
CC(C)N(Cc1cn(C)nc1-c1cccc(Cl)c1)Cc1nccn1C | 3% | 2% | 8% | -1% | 0%
COc1cc(O)c(C(CCN2CCCC2)c2ccc3c(c2)OCO3)c(OC)c1 (stereo unspecified) | -6% | 3% | -26% | -1% | -5%
NC1=CC(=O)c2cccc3cccc1c23 | 20µM* | -2% | x | -37% | x
COc1cc(OC)c2c(-c3ccccc3)cc(=O)oc2c1C(CCN1CCCC(C)C1)c1ccc(N(C)C)cc1 (stereo unspecified) | 0% | 0% | 16µM* | -55% | -2%
CNCc1ccccc1Sc1cc(O)ccc1O | u | u | 11µM* | 11% | u
O=c1c2ccccc2nc(/C=C/c2cccnc2)n1Cc1ccccc1 | -4% | -3% | 32µM* | -5% | u
COC(=O)c1c(C)cc(O)c(C=O)c1O | x | x | 34% | x | 0%
O=C(/C=C/c1ccccc1)c1ccccn1 | -21% | 14µM* | 7% | -45% | u
O=S(=O)(c1ccc(=S)[nH]c1)N1CCCCCC1 | x | x | 86% | x | -2%
COc1ccc(N=C2C(=Nc3ccc(OC)cc3)N(c3ccc(OC)cc3)C(=S)N2C)cc1 | -20% | -9% | 6.7µM* | -11% | -11%
FC(F)(F)c1cccc(NCc2n[nH]c(=S)n2C2CCCCC2)c1 | -7% | u | 71% | x | 13µM*
COCCNC(=O)/C(C#N)=C/c1ccc(O)cc1 | 8% | 13µM* | -1% | -1% | u
O=C(NCc1n[nH]c(=S)n1-c1cccc(C(F)(F)F)c1)c1ccco1 | u | -9% | 41% | 18% | u
COc1ccc2nc3c(cc2c1)Cc1ccccc1-3 | 18µM* | x | x | x | x
